Rab9 prom act: qHTS Assay for Rab9 Promoter Activators; AID 485297, 2010; 320,000 compounds, 2.8% hits; Potency, µM (series often up to 9.22 µM), hits mostly activators; Huh7 Rab9 promoter-luciferase reporter, luminescence, 24 h; further: nearly all actives have a fitted effect of over 60% in size
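Rab9 promoter-driven luciferase in stably transfected Huh7 cells; 1500 cells/well rested 2 h, exposed to compound in DMSO for 24 h at 37 °C, 5% CO2. Luminescence read 10 min after adding luciferase reagent at ambient temperature.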
FLuc counter: qHTS profiling assay for firefly luciferase inhibitor/activator using purifed enzyme and Km concentrations of substrates (counterscreen for miR-21 project). 360,000 compounds, 6.9% hits. Luciferin 4-monooxygenase (Photinus pyralis), P08659. Potency, µM (top dose mostly 57.5 µM), most hits filed as inhibitors. AID 588342, 2011. purified FLuc, Km substrates, luminescence inhibition; further: nearly all actives have a fitted effect of over 55% in size
Target sequence (P08659 whole entry, looked up): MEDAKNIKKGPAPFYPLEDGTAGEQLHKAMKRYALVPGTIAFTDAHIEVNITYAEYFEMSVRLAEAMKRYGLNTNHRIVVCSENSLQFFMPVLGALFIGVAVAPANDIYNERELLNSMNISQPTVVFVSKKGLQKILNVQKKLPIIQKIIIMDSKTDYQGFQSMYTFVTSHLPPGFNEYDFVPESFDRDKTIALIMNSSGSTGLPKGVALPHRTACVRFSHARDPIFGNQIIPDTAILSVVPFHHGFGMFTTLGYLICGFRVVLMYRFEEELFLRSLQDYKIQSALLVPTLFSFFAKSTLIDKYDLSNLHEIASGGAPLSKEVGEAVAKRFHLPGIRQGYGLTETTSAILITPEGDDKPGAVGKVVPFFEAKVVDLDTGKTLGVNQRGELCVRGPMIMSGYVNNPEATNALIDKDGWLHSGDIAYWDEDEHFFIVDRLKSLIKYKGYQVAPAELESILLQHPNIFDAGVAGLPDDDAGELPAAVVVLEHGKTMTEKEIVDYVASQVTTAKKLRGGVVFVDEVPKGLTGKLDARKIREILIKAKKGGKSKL
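Purified P. pyralis luciferase (10nM final) with 10uM D-luciferin and 10uM ATP (Km levels) in 50mM Tris acetate pH 7.5, 10mM Mg acetate, 0.01% Tween-20, 0.05% BSA; qHTS 6-point titration, ~60 µM downward; luminescence read.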
ELG1 genotox: qHTS screen for small molecules that induce genotoxicity in human embryonic kidney (HEK293T) cells expressing luciferase-tagged ELG1; HEK293T ELG1-luciferase reporter, luminescence, 16 h; Potency, µM (titrated, usually from 46 µM), usual class: activators; 330,000 compounds, 1.3% hits; AID 504466, 2011; further: nearly all actives have a fitted effect of over 60% in size
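HEK293T cells expressing luciferase-tagged ELG1 were treated with compound or DMSO for 16 hr at 37°C. Luciferase activity was then read after 30 min with ONE-Glo at room temperature; rising signal flags genetic stress.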
ELG1 repair inh: qHTS screen for small molecules that inhibit ELG1-dependent DNA repair in human embryonic kidney (HEK293T) cells expressing luciferase-tagged ELG1; HEK293T ELG1-luciferase reporter, luminescence, 16 h; DNA damage induced by 5-fluorouridine; Potency, µM (highest dose often 46.1 µM), usual class: inhibitors; 330,000 compounds, 2.3% hits; further: nearly all actives have a fitted effect of over 55% in size
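HEK293T cells expressing luciferase-tagged ELG1 (2,000/well) received 5-Fluorouridine plus compound or DMSO for 16 hr at 37 °C. Luciferase was read by ONE-Glo luminescence after 30 min at room temperature.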
SMN2 splice up: qHTS Assay for Enhancers of SMN2 Splice Variant Expression | 210,000 compounds, 2.8% hits | AID 1458, 2008 | HEK293 SMN2-luciferase splicing reporter, luminescence, 30-36 h | Potency, µM (doses to about 46.1 µM), usual class: activators; further: nearly all actives have a fitted effect of over 55% in size
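HEK293 cells carry an SMN2 […]–luciferase reporter in which exon 7 inclusion puts luciferase in frame. Cells were plated 10-12 h before compound addition, then incubated 30-36 h at 37C. ONE-Glo luminescence was read; sodium butyrate at 4.5 mM final served as control.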
NPC1 promoter act: qHTS Assay for NPC1 Promoter Activators; Huh7 NPC1 promoter luciferase reporter, 24 h; Potency, µM (titrated, usually from 9.22 µM), usual class: activators; AID 485313, 2010; 320,000 compounds, 2.4% hits; further: nearly all actives have a fitted effect of over 60% in size
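Readout is luciferase luminescence, reflecting NPC1 promoter activation in stably transfected Huh7 cells after 24 h compound exposure at 37 °C in reduced-serum medium with 10% FBS.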
Of the large screens only hits and unclear results are named; the others gave an inactive call. Shown are actives, neighbours in structure and some others; about 9.4% of the full set was active somewhere. The call rests on the fitted dose curve; in most records, active means well fitted curve in the direction sought with a large enough effect; inconclusive means small, poorly fitted or top-dose-only effect, or another doubt; inactive means no such curve, though single readings can be large; an effect the other way counts as inactive or inconclusive.

COc1cc(/C=N/NC(=O)c2ccccn2)ccc1OC(=O)c1cccs1	FLuc counter 13.5µM, ELG1 genotox inconclusive, NPC1 promoter act inconclusive (no result: SMN2 splice up)
Cc1ccc(S(=O)(=O)N(CCc2ccccc2)CC(=O)Nc2cc(C)ccc2C)cc1	none (no result: Rab9 prom act, ELG1 genotox, ELG1 repair inh, SMN2 splice up, NPC1 promoter act)
Cn1c(=O)n(Cc2ccccc2)c(=O)c2c1nc1n2CCCN1CCc1ccccc1	ELG1 repair inh 23µM
Cc1ccc(CN2CCN(/N=C/c3ccc(O)c(O)c3)CC2)cc1	none (no result: SMN2 splice up)
O=c1c2cccnc2n(Cc2ccccc2F)c(=O)n1Cc1ccccc1Cl	none (no result: Rab9 prom act, ELG1 genotox, ELG1 repair inh, NPC1 promoter act)
C/C(N)=C(/C#N)C(=O)CSc1nc2ccccc2c(=O)n1-c1ccccc1C	none
COc1ccc(OC)c(NC(=O)Nc2nnc(N3CCCCC3C)s2)c1 (stereo not drawn)	FLuc counter 19µM (no result: SMN2 splice up)
CCCc1cnc2c(c1SCC(=O)Nc1ccc([N+](=O)[O-])cc1)c(=O)n(C)c(=O)n2C	none (no result: Rab9 prom act, ELG1 genotox, ELG1 repair inh, SMN2 splice up, NPC1 promoter act)
CCOc1ccc2c(c1)nc(SCC(=O)c1ccc(Br)s1)n2C	none
Cc1cccc(C(=O)Nc2ccccc2C(=O)Nc2ccc(C(=O)O)cc2)c1	FLuc counter 6.7µM, ELG1 repair inh inconclusive (no result: SMN2 splice up)
Cc1ccc(NC(=O)CCC(=O)N2Cc3ccccc3Oc3ncccc32)cc1	none (no result: Rab9 prom act, ELG1 genotox, ELG1 repair inh, SMN2 splice up, NPC1 promoter act)
COc1cc(/C=N/Nc2ccccc2)ccc1OC(=O)c1cccs1	FLuc counter 21.3µM, ELG1 genotox inconclusive, ELG1 repair inh inconclusive, SMN2 splice up inconclusive
O=C(Nc1nc2ccc(F)cc2s1)c1cccs1	Rab9 prom act 1.1µM, FLuc counter 2.4µM, ELG1 genotox inconclusive, ELG1 repair inh inconclusive, SMN2 splice up 3.2µM, NPC1 promoter act 3.2µM
Cc1cc(C)cc(NC(=O)N2CCC3(CC2)Oc2ccccc2C(=O)N3Cc2ccccc2F)c1	none (no result: Rab9 prom act, ELG1 genotox, ELG1 repair inh, NPC1 promoter act)
Cc1occc1C(=O)Nc1nccs1	none
COc1ccc(-c2csc(NC(=O)c3ccccc3C(=O)O)n2)cc1	FLuc counter 15.1µM
Cc1ccc(C)c(N2CCN(c3cc(C)nc4c(-c5ccc(Cl)cc5)c(C)nn34)CC2)c1	none (no result: Rab9 prom act, ELG1 genotox, ELG1 repair inh, NPC1 promoter act)
CCOc1ccc(C2=CC(c3cccc(Br)c3)n3c(nc4ccccc43)N2)cc1Cl (stereo not drawn)	FLuc counter 13µM (no result: Rab9 prom act, ELG1 genotox, ELG1 repair inh, SMN2 splice up, NPC1 promoter act)
C=CC1=C2C=C(C3CC3)N(CCN3CCOCC3)C=C2C(=O)C(C)(OC(=O)c2ccco2)C1=O (stereo not drawn)	none (no result: Rab9 prom act, FLuc counter, ELG1 genotox, ELG1 repair inh, NPC1 promoter act)
Cc1c(CCC(=O)N2CCC[C@H]2C(=O)O)c(=O)oc2cc3oc4c(c3cc12)CCCC4	FLuc counter 12µM, ELG1 genotox inconclusive, ELG1 repair inh inconclusive (no result: SMN2 splice up)
CC(=O)Nc1ccc(C(=O)OCC(=O)c2cccc([N+](=O)[O-])c2)cc1	none
COc1ccc(CNc2nc(-c3ccccc3OC)nc3ccccc23)c(OC)c1	none (no result: Rab9 prom act, FLuc counter, ELG1 genotox, ELG1 repair inh, NPC1 promoter act)
COc1cc(CNc2ccc(N3CCCC3)cc2)ccc1OCc1ccccc1F	FLuc counter inconclusive, ELG1 repair inh inconclusive, SMN2 splice up 17.8µM
Cc1cc(N=Cc2c(O)n(-c3cccc(C(F)(F)F)c3)c(=O)c3ccccc23)no1	ELG1 repair inh 9.2µM
Cc1ccc(S(=O)(=O)N(CC(=O)Nc2cccc(N(C)S(C)(=O)=O)c2)c2ccc(Cl)c(Cl)c2)cc1	ELG1 repair inh inconclusive
Cc1ccc(-c2nnc3ccccc3c2C(=O)Nc2ccc(C)c(F)c2)cc1	none (no result: Rab9 prom act, ELG1 genotox, ELG1 repair inh, SMN2 splice up, NPC1 promoter act)
Cc1ccc(-n2c(C)cc(C(=O)CSc3nnnn3C)c2C)cc1	Rab9 prom act 0.71µM, FLuc counter 2.7µM, ELG1 repair inh inconclusive, SMN2 splice up inconclusive, NPC1 promoter act 0.71µM
CCOc1ccc(NC(=O)c2cnn3c2NC(C)=C(C(=O)Nc2ccc(Cl)cc2)C3c2ccc(OC)c(OC)c2)cc1 (stereo not drawn)	none (no result: Rab9 prom act, ELG1 genotox, ELG1 repair inh, NPC1 promoter act)
O=C(Nc1ccccc1F)c1ccc([N+](=O)[O-])s1	ELG1 repair inh 23.1µM

Screening results deposited in PubChem BioAssay by National Center for Advancing Translational Sciences (NCATS).
